Several values for one entry are separate records, joined by “and”; a condition that tells them apart may be missing. Equal values may be shown once. Inconclusive results are not listed. Where a structure was tested more than once in an assay, its records may differ in their call. Activity calls are given as the source filed them. Unless noted, calls follow the shape of the dose curve; as a rule, active = well fitted curve in the direction sought with a large enough effect in the repeat runs; inconclusive = weak or mixed curves; inactive = no such curve, though single readings can be large; an effect the other way counts as inactive or inconclusive.
Tests used:
[1] = qHTS assay to identify small molecule antagonists of the androgen receptor (AR) signaling pathway using the MDA cell line in the presence of 0.5 nM R1881 - cell viability counter screen (AID 1259242); also: nearly all actives have a fitted effect of over 45% in size; also: potency is read from the fitted curve at half-maximal effect
Method in brief: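 Fluorescence from CellTiter-Fluor, which reports protease activity of live cells, was read 30 min after reagent addition to MDA-kb2 cells that had been incubated 16 hr with compound and 0.5 nM R1881.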

[2] = qHTS assay to identify small molecule HDAC inhibitors (AID 1259364); also: nearly all actives have a fitted effect of over 45% in size; also: potency is read from the fitted curve at half-maximal effect; as to activity change, negative = inhibition: top concentration of the series differs between compounds
Method in brief: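 Endogenous HDAC class I/II activity was measured in wild-type HCT-116 cells by HDAC-Glo luminescence after 2 h compound treatment.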

[3] = qHTS assay to identify small molecule HDAC inhibitors - cell viability counter screen (AID 1259365); also: series mostly up to about 92 µM; nearly all actives have a fitted effect of over 50% in size
Method in brief: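 CellTiter-Glo luminescence (30 min, room temperature) reported viability after a 2 h compound exposure at 37 C. Cells: wild-type HCT-116, 1,500 per well, seeded the night before.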

[4] = qHTS assay to identify small molecule antagonists of the sonic hedgehog signaling (Shh) pathway - cell viability counter screen (AID 1259367); also: nearly all actives have a fitted effect of over 55% in size; also: potency is read from the fitted curve at half-maximal effect
Method in brief: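 Using CellTiter-Fluor, viability of Gli1-Luc reporter 3T3 cells is read by fluorescence in the wells used for the Shh luciferase assay. Treatment lasts 23 hr with conditioned medium, then reagent 1 hr at 37C.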

[5] = qHTS assay to identify small molecule agonists of the sonic hedgehog signaling (Shh) pathway (AID 1259368; calls by dose curve;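 also: NIH/3T3-derived 3T3Gli1-Luc cells carrying a stable Gli1-driven firefly luciferase reporter; series mostly up to about 92 µM; nearly all actives have a fitted effect of over 15% in size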)
Method in brief: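 Luminescent signal was taken as a measure of Gli1-controlled luciferase expression in stably transfected NIH/3T3-derived cells that had been treated for 24 hr with compounds delivered in DMSO.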

[6] = qHTS assay to identify small molecule antagonists of the sonic hedgehog signaling (Shh) pathway (AID 1259369; calls by dose curve; also: nearly all actives have a fitted effect of over 45% in size; also: potency is read from the fitted curve at half-maximal effect)
Method in brief: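 Screening used 3T3Gli1-Luc cells at 2,000 per well, compounds delivered in DMSO, and conditioned medium as agonist stimulus; plates incubated 24hr at 37 C and 5% CO2 before a 30min luciferase step.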

[7] = target: Estrogen receptor beta (Homo sapiens) (UniProt Q92731); test: qHTS assay to identify small molecule agonists of the estrogen receptor beta (ER-beta) signaling pathway (AID 1259377; active = well fitted activation curve with a large enough effect in the signal ratio in the repeat runs, not every such curve was filed as active; the % refers to the signal ratio)
Method in brief: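 Ratiometric beta-lactamase FRET read-out came after 2 h substrate loading at room temperature. It followed 16 h compound treatment at 37C of GripTite HEK293T cells carrying a UAS-bla reporter, plated in 2% charcoal-stripped FBS medium.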

[8] = qHTS assay to identify small molecule agonists of the androgen receptor (AR) signaling pathway in the presence of an antagonist - cell viability counter screen (AID 1259379); also: nearly all actives have a fitted effect of over 25% in size; also: potency is read from the fitted curve at half-maximal effect;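 as to activity change, negative = cytotoxicity: MDA-kb2 human breast cancer cells carrying an MMTV luciferase reporter; series mostly up to about 92 µM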
Method in brief: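 In MDA-kb2 cells (human breast carcinoma, MMTV-luciferase), compounds at 15 concentrations plus 3.0uM nilutamide; 16 hr, 37C, 0% CO2; CellTiter-Fluor fluorescence read for viability.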

[9] = qHTS assay to identify small molecule agonists of the estrogen receptor beta (ER-beta) signaling pathway - cell viability counter screen (AID 1259380); also: nearly all actives have a fitted effect of over 30% in size; also: potency is read from the fitted curve at half-maximal effect
Method in brief: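 Viability of ER-beta-UAS-bla HEK293T cells was determined by CellTiter-Glo luminescence following 16 hr treatment with test compounds at 37C.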

[10] = qHTS assay to identify small molecule antagonists of the estrogen receptor beta (ER-beta) signaling pathway - cell viability counter screen (AID 1259382); also: nearly all actives have a fitted effect of over 55% in size; also: potency is read from the fitted curve at half-maximal effect;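 as to activity change, negative = cytotoxicity: HEK293T cells carrying ER-beta-UAS-bla reporter stimulated with estradiol; series mostly up to about 92 µM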
Method in brief: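 Tox21 10K library tested in qHTS format on ER-beta-bla HEK293T cells stimulated with 1nM E2; 16 hr treatment at 37C. Same-well CellTiter-Glo luminescence served as the cell viability measure.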

[11] = qHTS assay to identify small molecule agonists or antagonists of the thyroid stimulating hormone receptor (TSHR) signaling pathway - wild type cell line counter screen (AID 1259384; calls by dose curve)
Method in brief: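 Counter screen in untransfected Hek293: compounds (15-point titration, triplicate) plus phosphodiesterase inhibitor Ro20-1724 added after 18 h plating; 30 min RT. Intracellular cAMP via competitive d2/cryptate immunoassay, 1 h incubation.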

[12] = target: Thyrotropin receptor (Homo sapiens) (UniProt P16473); test: qHTS assay to identify small molecule antagonists of the thyroid stimulating hormone receptor (TSHR) signaling pathway (AID 1259385; calls by dose curve; also: nearly all actives have a fitted effect of over 20% in size)
Method in brief: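 Antagonist mode: compound-treated TSHR-expressing HEK293 cells were stimulated with 1.5 ng/mL TSH (final) in presence of Ro20-1724 for 30 min at RT. HTRF cAMP detection after 1 h; each compound tested at 15 concentrations, triplicate.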

[13] = qHTS assay to identify small molecule agonists of the estrogen receptor alpha (ER-alpha) signaling pathway in the presence of an antagonist - cell viability counter screen (AID 1259386);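 also: cells exposed to compounds for 22 h at 37 °C before the viability read; nearly all actives have a fitted effect of over 30% in size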; also: potency is read from the fitted curve at half-maximal effect; as to activity change, negative = cytotoxicity: series mostly up to about 92 µM
Method in brief: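 Fluorescent CellTiter-Fluor viability signal from VM7Luc4E2 cells, with the reagent added during the final hour of a 22hr compound exposure at 37C in the presence of 10.0nM ICI-182,780.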

[14] = target: Estrogen receptor (Homo sapiens) (UniProt P03372); test: qHTS assay to identify small molecule agonists of the estrogen receptor alpha (ER-alpha) signaling pathway in the presence of an antagonist (AID 1259383; calls by dose curve; also: top concentration of the series differs between compounds; nearly all actives have a fitted effect of over 15% in size)
Method in brief: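 In VM7Luc4E2 cells, 4,000 per well, compounds at 15 concentrations were co-incubated 22hr at 37C with 10.0nM final ICI-182,780. Luminescence from the stably transfected 4×ERE-luciferase reporter was recorded 30min after ONE-Glo addition.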

[15] = target: Estrogen receptor beta (Homo sapiens) (UniProt Q92731); test: qHTS assay to identify small molecule antagonists of the estrogen receptor beta (ER-beta) signaling pathway (AID 1259378; active = well fitted inhibition curve with a large enough effect in the signal ratio in the repeat runs, not every such curve was filed as active; the % refers to the signal ratio; also: potency is read from the fitted curve at half-maximal effect)
Method in brief: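 Antagonist mode: compounds added to beta-lactamase reporter HEK293T ER-beta-UAS cells stimulated with E2 (1nM final), 16 hr at 37C. LiveBLAzer B/G FRET substrate, 2 hours room temperature, fluorescence read-out.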

[16] = qHTS assay to identify small molecule agonists of the sonic hedgehog signaling (Shh) pathway - cell viability counter screen (AID 1259366); also: nearly all actives have a fitted effect of over 50% in size; also: potency is read from the fitted curve at half-maximal effect
Method in brief: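 Cytotoxicity counter screen: CellTiter-Fluor reagent added after 23 h compound exposure, then 1 h at 37C and fluorescence read. Cells were 3T3 Gli1-Luc, seeded 2,000 per well and dosed 4 h post-plating.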

[17] = target: Estrogen receptor (Homo sapiens) (UniProt P03372); test: qHTS assay to identify small molecule antagonists of the estrogen receptor alpha (ER-alpha) signaling pathway using the BG1 cell line in the presence of 0.1 nM 17-beta-estradiol (AID 1259244); also: nearly all actives have a fitted effect of over 50% in size; also: potency is read from the fitted curve at half-maximal effect
Method in brief: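 Quantitative high-throughput screen in VM7Luc4E2 cells: compound plus 0.1 nM E2 (final), 22 h, 37C, 5% CO2; ONE-Glo added, 30 min room temperature, luminescence measured.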

[18] = qHTS assay to identify small molecule phospholipidosis (PLD) inducers (AID 1259344; active = well fitted curve in the direction sought with a large enough effect; an effect the other way counts as inactive or inconclusive)
Method in brief: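 Fluorescent phospholipid staining (LipidTOX Red) measured by automated microscopy in fixed HepG2 cells after 24 h treatment; nuclei counterstained with Hoechst 33342; amiodarone as reference inducer.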

[19] = target: Androgen receptor (Homo sapiens) (UniProt P10275); test: qHTS assay to identify small molecule antagonists of the androgen receptor (AR) signaling pathway using the MDA cell line in the presence of 0.5 nM R1881 (AID 1259243); also: nearly all actives have a fitted effect of over 50% in size
Method in brief: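 Inhibition of R1881 (0.5 nM final) induced reporter signal was measured in human MDA-kb2 cells; note the MMTV promoter also responds to GR. Exposure lasted 16 hr at 37C.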
% is scaled to controls: 0 for no effect and ±100 for the full control effect.

Sequence of Estrogen receptor beta (Homo sapiens) (Q92731 whole entry, looked up): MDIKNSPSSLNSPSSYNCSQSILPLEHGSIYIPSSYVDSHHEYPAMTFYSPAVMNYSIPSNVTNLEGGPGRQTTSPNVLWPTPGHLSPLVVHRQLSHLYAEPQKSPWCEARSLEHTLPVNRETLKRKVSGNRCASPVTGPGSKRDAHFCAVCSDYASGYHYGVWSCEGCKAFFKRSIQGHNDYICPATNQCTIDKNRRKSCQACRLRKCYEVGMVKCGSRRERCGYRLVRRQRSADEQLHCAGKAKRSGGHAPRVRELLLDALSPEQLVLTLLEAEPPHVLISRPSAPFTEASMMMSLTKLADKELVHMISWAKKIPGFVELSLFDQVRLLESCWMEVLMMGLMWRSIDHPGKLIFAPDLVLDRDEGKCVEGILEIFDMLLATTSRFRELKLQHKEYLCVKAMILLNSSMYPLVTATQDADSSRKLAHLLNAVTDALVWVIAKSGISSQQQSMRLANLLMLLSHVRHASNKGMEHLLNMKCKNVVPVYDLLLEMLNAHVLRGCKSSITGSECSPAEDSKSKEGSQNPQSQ
Sequence of Thyrotropin receptor (Homo sapiens) (P16473 whole entry, looked up): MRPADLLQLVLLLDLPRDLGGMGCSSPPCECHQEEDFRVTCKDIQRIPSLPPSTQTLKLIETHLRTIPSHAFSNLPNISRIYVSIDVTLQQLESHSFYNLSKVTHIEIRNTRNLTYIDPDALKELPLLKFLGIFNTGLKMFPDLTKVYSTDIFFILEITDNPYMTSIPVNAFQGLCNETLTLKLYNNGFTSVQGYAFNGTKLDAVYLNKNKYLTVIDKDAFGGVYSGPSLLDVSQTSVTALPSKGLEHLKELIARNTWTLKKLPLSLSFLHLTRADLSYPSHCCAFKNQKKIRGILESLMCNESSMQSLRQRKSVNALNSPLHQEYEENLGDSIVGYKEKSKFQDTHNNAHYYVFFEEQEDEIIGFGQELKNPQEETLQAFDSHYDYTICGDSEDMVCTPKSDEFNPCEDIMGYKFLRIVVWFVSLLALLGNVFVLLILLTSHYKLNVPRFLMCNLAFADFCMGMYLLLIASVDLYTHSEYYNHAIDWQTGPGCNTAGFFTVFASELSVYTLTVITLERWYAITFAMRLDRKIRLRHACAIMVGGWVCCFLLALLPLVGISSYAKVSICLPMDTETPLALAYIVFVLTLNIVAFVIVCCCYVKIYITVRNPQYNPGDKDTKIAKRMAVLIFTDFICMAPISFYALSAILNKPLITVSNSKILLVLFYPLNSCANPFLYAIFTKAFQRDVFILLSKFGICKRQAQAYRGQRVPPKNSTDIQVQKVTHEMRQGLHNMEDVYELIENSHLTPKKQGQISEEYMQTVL
Sequence of Estrogen receptor (Homo sapiens) (P03372 whole entry, looked up): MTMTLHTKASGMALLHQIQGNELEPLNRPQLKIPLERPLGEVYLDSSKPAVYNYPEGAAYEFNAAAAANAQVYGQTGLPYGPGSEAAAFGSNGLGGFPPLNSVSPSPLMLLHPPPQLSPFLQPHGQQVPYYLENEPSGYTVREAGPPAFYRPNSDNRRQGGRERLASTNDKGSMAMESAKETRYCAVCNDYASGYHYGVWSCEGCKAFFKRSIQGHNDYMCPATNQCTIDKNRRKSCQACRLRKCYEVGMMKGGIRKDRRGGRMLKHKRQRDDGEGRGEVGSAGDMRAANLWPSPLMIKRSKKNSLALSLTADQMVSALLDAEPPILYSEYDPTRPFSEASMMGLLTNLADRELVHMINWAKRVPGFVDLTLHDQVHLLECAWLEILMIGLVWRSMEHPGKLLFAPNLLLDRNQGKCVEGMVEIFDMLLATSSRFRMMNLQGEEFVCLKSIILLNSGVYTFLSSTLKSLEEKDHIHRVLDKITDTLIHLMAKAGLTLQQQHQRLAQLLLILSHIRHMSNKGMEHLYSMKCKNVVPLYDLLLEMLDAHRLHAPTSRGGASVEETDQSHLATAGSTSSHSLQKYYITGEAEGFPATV
Sequence of Androgen receptor (Homo sapiens) (P10275 whole entry, looked up): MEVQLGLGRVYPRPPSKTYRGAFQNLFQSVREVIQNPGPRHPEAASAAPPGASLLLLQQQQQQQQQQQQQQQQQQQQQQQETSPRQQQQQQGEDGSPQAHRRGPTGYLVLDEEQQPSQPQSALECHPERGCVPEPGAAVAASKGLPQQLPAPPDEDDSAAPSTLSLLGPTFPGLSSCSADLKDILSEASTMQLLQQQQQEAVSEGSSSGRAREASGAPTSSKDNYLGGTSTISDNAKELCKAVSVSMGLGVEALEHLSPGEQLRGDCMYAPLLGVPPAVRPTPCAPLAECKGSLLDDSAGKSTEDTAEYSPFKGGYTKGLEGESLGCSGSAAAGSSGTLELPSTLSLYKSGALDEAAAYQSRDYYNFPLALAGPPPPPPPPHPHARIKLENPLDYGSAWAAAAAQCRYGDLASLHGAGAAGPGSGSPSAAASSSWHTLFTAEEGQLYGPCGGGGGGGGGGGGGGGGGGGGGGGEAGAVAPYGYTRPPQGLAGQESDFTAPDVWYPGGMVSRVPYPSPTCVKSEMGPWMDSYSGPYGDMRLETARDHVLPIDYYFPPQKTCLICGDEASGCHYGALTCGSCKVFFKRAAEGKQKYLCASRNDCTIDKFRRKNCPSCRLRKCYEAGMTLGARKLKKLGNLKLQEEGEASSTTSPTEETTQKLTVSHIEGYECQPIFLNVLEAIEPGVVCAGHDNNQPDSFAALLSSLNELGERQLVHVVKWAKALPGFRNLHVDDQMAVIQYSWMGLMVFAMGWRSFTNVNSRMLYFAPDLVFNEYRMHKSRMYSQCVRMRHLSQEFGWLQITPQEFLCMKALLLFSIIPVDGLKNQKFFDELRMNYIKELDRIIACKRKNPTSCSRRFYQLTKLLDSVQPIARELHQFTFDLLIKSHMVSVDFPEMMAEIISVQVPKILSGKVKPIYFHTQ

O=C(O)CCN(C1(C(=O)NO)CCCC1)S(=O)(=O)c1ccc(Oc2ccc(F)cc2)cc1
inactive: Potency [1] | Potency [2] | Potency [3] | Potency [4] | Potency [5] | Potency [6] | Potency [7] | Potency [8] | Potency [9] | Potency [10] | outcome [11] | Potency [12] | Potency [13]

CC/C=C\CCCCCO
inactive: Potency [1] | Potency [2] | Potency [3] | Potency [4] | Potency [5] | Potency [6] | Potency [7] | Potency [8] | Potency [10] | outcome [11] | Potency [12] | Potency [13]

Cc1ccc(O)c(N)c1
active: Potency [4] 27.3 µM | Potency [6] 8.64 µM | Potency [9] 24.4 µM
inactive: Potency [1] | Potency [3] | Potency [5] | Potency [8] | Potency [14] | outcome [11]

CN1CCN(Cc2cc(-c3ccc4[nH]c(=O)oc4c3)co2)[C@@H](c2ccc(F)cc2)C1
active: Potency [9] 13.2 µM
inactive: Potency [1] | Potency [2] | Potency [3] | Potency [5] | Potency [10] | Potency [12]

O=c1oc2cc(O)ccc2c2oc3cc(O)ccc3c12
active: Potency [2] 9.29 µM | Potency [6] 13.1 µM | Potency [9] 37 µM
inactive: Potency [1] | Potency [4] | Potency [8] | Potency [10] | Potency [13]

CC[C@H](C)COC(=O)/C=C/c1ccc(N=Cc2ccc(OC)cc2)cc1
inactive: Potency [1] | Potency [3] | Potency [4] | Potency [5] | Potency [14] | outcome [11]
active: Potency [15] 54.4 µM | Potency [9] 6.1 µM

O=C(/C=C/c1ccc(O)c(O)c1)O[C@@H](C(=O)O)[C@@H](OC(=O)/C=C/c1ccc(O)c(O)c1)C(=O)O
inactive: Potency [1] | Potency [2] | Potency [3] | Potency [5] | Potency [7] | Potency [8] | Potency [9] | Potency [10]

Cc1ccc(O)c(O)c1
inactive: Potency [1] | Potency [2] | Potency [5] | Potency [7] | Potency [8] | Potency [9] | Potency [10]
active: Potency [4] 21.1 µM | Potency [6] 5.29 µM

O=S(=O)(O)c1ccc(N=Nc2c(O)ccc3ccccc23)cc1
active: Potency [1] 30.6 µM | Potency [2] 0.686 µM | Potency [16] 27.3 µM | Potency [4] 27.3 µM | Potency [8] 27.3 µM | Potency [9] 43.3 µM
inactive: Potency [5] | Potency [7] | Potency [14] | outcome [11]

CC[N+](CC)(CC)CCOc1ccc(/C=C/c2ccccc2)cc1
active: Potency [17] 13.3 µM | Potency [8] 9.44 µM
inactive: Potency [18] | Potency [2] | Potency [3] | Potency [16] | Potency [4] | Potency [5] | Potency [7] | Potency [10] | Potency [14] | Potency [12] | Potency [13]

CCOC(=O)c1ccc(C2CCC(NC[C@H](O)COc3ccc(O)c(NS(C)(=O)=O)c3)CC2)cc1 (some centres undefined)
inactive: Potency [1] | Potency [2] | Potency [3] | Potency [5] | Potency [7]
active: Potency [4] 50.2 µM | Potency [6] 10 µM | Potency [9] 50.2 µM

CC(C)=CCC1=C(O)c2ccccc2C(=O)C1=O
inactive: Potency [19] | Potency [2] | Potency [3] | Potency [5] | Potency [7] | Potency [14]
active: Potency [8] 43 µM | Potency [9] 1.53 µM | Potency [13] 43 µM

O=C1NC(=O)[C@@H]2CC=CC[C@H]12
active: Potency [9] 27.3 µM
inactive: Potency [1] | Potency [2] | Potency [3] | Potency [4] | Potency [5] | Potency [6] | Potency [7] | Potency [15] | Potency [8] | outcome [11] | Potency [12]

COc1cc2nc(N3CCN(C(=O)c4ccco4)CC3)nc(N)c2cc1OC
inactive: activity change, negative = inhibition [17] -15.5% [at 19 µM] | Potency [18] | activity change, negative = cytotoxicity [3] -0.972% [at 19 µM] | viability change, negative = cytotoxic [4] -24.8% [at 19 µM] | activity change [5] -4.98% [at 18.9 µM, stronger effect = higher value] | activation [7] -0.974% [at 19 µM] | activity, negative = inhibition [15] 1.22% [at 19 µM] | activity change, negative = cytotoxicity [10] -13.3% [at 19 µM] | activation [14] 0.868% [at 19 µM] | cAMP activity change [11] -1.07% [at 18.9 µM] | activity change, negative = inhibition [12] -8.31% [at 19 µM]

O=C1OC2(c3ccc(O)cc3Oc3cc(O)ccc32)c2ccc(N=C=S)cc21
inactive: Potency [1] | Potency [2] | Potency [3] | Potency [4] | Potency [5] | Potency [10] | outcome [11] | Potency [12]

CCN(CC)C(=O)c1cc(S(=O)(=O)Cc2ccccc2)c(N2CCC(c3ccccc3)CC2)cc1N(CC)CCN(C)C
active: Potency [16] 13.5 µM | Potency [4] 9.58 µM | Potency [6] 6.78 µM | Potency [15] 21.4 µM | Potency [9] 19.1 µM | Potency [10] 19.1 µM
inactive: Potency [17] | Potency [18] | Potency [2] | Potency [3] | Potency [5] | Potency [7] | Potency [14] | outcome [11] | Potency [13]

Nc1ccc(NCCO)c([N+](=O)[O-])c1
active: Potency [8] 48.6 µM | Potency [13] 30.6 µM
inactive: Potency [2] | Potency [3] | Potency [5] | Potency [6] | Potency [7] | Potency [15] | Potency [10]

CCCCCCCCCCCCCCCC[N+](C)(C)CC
active: Potency [17] 27.4 µM and 26.6 µM | Potency [16] 68.8 µM | Potency [6] 6.88 µM and 15 nM | Potency [8] 48.7 µM and 18.8 µM | Potency [9] 54.6 µM and 11.9 µM | Potency [10] 34.5 µM and 23.7 µM
inactive: Potency [18] | Potency [2] | Potency [3] | Potency [5] | Potency [14] | outcome [11] | Potency [12] | Potency [13]
54.6 µM (active) and inactive: Potency [4]
